Hits are enriched below; roughly 3.4% of the tested compounds scored in any of these assays.
FBW7 activator = activators of human E3 ligase FBW7 | actives 0.13% (n = 650,000) | normalized activity (activation), % at 26.1 µM | Q969H0 | AlphaScreen FBW7–phospho-cyclin E peptide binding, activator screen; in the data active means normalized activity above about 1.9%;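 further: purified mutant Fbw7 with reduced substrate affinity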
GPR151 activ = activates the human receptor GPR151 | Q8TDV0 | actives 1% (n = 650,000) | PathHunter beta-arrestin GPR151 cells, luminescence | activation, % at 11.2 µM | AID 1508602; in the data active means activation above about 4.9%;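 further: 0% = median of compound wells and 100% = cells with positive control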
Target sequence (Q8TDV0 whole entry, looked up): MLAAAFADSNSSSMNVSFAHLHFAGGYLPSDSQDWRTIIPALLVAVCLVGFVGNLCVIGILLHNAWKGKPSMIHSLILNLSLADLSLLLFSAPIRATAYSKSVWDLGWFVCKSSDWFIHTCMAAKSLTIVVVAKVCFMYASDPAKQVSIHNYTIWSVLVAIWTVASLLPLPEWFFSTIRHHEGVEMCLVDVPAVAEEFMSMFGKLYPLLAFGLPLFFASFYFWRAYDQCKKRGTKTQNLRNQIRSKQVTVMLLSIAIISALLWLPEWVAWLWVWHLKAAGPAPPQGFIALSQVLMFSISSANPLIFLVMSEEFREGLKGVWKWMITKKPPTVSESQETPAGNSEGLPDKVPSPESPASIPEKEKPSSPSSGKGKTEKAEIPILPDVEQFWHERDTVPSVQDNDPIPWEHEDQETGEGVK
MITF inh = human MITF inhibition, primary screen; O75030; AlphaScreen MITF homodimerization, bead proximity signal; inhibition, % at 2.6 µM; actives 0.91% (n = 650,000); AID 1259374; in the data active means inhibition above about 50%;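 further: 0% = vehicle wells with protein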
TEAD-YAP inh = TEAD-YAP interaction inhibition; actives 1.4% (n = 640,000); inhibition, % at 9.12 µM; HEK-TIYL cells, TEAD-Gal4/YAP UAS-luciferase luminescence; AID 1259422; in the data active means inhibition above about 32%;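 further: 0% = median of test compound wells and 100% = reference inhibitor wells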
* marks the source's active call; other numbers are inactive results.

SMILES	FBW7 activator	GPR151 activ	MITF inh	TEAD-YAP inh
Fc1cccc(CCNc2nccc(Nc3ccncn3)n2)c1	0	-1	-11	-14
O=C(c1cccc(-n2c(=S)[nH]c3cc(Cl)ccc3c2=O)c1)N1CCCC1	0	-1	40	-8
Cc1[nH]n(-c2ccccc2)c(=O)c1C(=O)c1cccc(Br)c1	0	1	12	59*
CSc1ccc(C2C(C#N)=C(N)Oc3cc(C)n(Cc4ccccn4)c(=O)c32)cc1 (centres undefined)	0	-1	17	14
CCOC(=O)NC(=O)/C(C#N)=C\c1ccc(Cl)c(Cl)c1	0	0	5	-1
O=C(COc1ccc(Cl)cc1)NCc1n[nH]c(=S)n1-c1ccccc1	0	0	7	-1
CCOc1cc(/C=C2/N=C(c3cccs3)OC2=O)ccc1OS(C)(=O)=O	0	-1	1	7
O=C(c1cccc(F)c1)N1CCN(Cc2ccccc2[N+](=O)[O-])CC1	0	-1	22	2
Cc1cccc(NC(=O)CSc2nnc(CNC(=O)c3c(F)cccc3F)o2)c1	0	-1	7	-2
O=C1C(C=NCc2cccnc2)=C(O)c2ccccc21	0	0	5	38*
CC(C)c1ccc(Nc2nccn3c(-c4ccoc4)cnc23)cc1	2.3*	-1	7	-10
O=C(NCCN1CCOCC1)c1ccc(N2CCC(NCc3cccc(F)c3)CC2)cc1	0	-1	4	-7
CCOC(=O)C1CCN(c2c(NCc3ccc(OC)cc3)c(=O)c2=O)CC1	0	0	-10	58*
Oc1c(/C=N/n2cnnc2)sc2ccccc12	0	-4	26	72*
CN1CCN(c2ncn(-c3ccc(Nc4nccc(-c5cc(C#N)cc(N6CCCC(O)C6)c5)n4)cc3)n2)CC1 (centres undefined)	0	1	-11	62*
Cc1ccc(Nc2c3c(c(C#N)c4nc5ccccc5n24)CCC3)cc1C	2.2*	-1	19	2
CCOC(=O)c1[nH]c2c(c1C)C(=O)CC(c1cc(OC)ccc1OC)C2 (centres undefined)	0	1	7	44*
CC(=O)c1ccc(NC(=O)c2noc3c2CCc2ccccc2-3)cc1	0	-1	-3	-15
COCCCNc1nccn2c(-c3cccc(C(C)=O)c3)cnc12	0	0	13	15
Cn1cc(-c2ccc3cnc(Nc4ccc(N5CCOCC5)nc4)nc3c2Cl)cn1	0	0	-7	51*
COC(=O)c1ccc2c(c1)C(=O)/C(=C/c1cccc(OC)c1)O2	0	0	1	-3
COc1ccc(C(=O)Nn2c(SCc3cccc([N+](=O)[O-])c3)nc3ccccc3c2=O)cc1	0	0	1	72*
Cc1cccc(NC(c2ccc(F)cc2)c2ccc3cccnc3c2O)n1 (centres undefined)	0	-2	26	86*
c1ccc(-n2cnc3c(Nc4ccc(N5CCOCC5)cc4)nc(Nc4nccc5ccccc45)nc32)cc1	0	1	16	43*
CCOc1ccc(S(=O)(=O)N2c3ccc(F)cc3CCC2C)c2cccnc12 (centres undefined)	0	0	2	50*
SMILES	FBW7 activator	GPR151 activ	MITF inh	TEAD-YAP inh
CCOC(=O)c1sc(N)c(C(=O)Nc2ccccc2OC)c1C	0	0	2	54*
N#CC1=C(N)Oc2cc3ccccc3cc2C1c1cccs1 (centres undefined)	0	-1	30	44*
O=C1CCCC2=C1C(c1ccc(F)cc1)n1c(nc3ccccc31)N2 (centres undefined)	0	0	-3	8
COc1cc(-c2[nH]nc3c2C(c2ccccc2Br)C(C#N)=C(N)O3)cc(OC)c1OC (centres undefined)	0	0	-3	36*
COc1ccc(-c2nc3ncnc(NCc4cccc(C(F)(F)F)c4)c3[nH]2)cc1	0	-1	4	46*
CC(=O)Nc1ccc(NC(=O)c2ccnc(Nc3ccc(N4CCOCC4)cc3)c2)cc1	0	-2	1	-4
CCc1ccc(OCC(=O)O/N=C(\N)c2ccc(Cl)cc2)cc1	0	0	-5	2
Cc1ccccc1N1CCN(C(=O)CCc2nnc(C3CCCCC3)o2)C(C)C1 (centres undefined)	0	2	9	-36
COc1ccc(C(NC(C)=O)c2ccc3cccnc3c2O)cc1 (centres undefined)	-2	0	48	86*
c1ccc2c(-c3csc(NCC4CCCO4)n3)c[nH]c2c1 (centres undefined)	0	0	-6	-10
COc1ccc(NS(=O)(=O)c2ccc(F)cc2)c(OC)c1	0	0	8	15
Cc1ccc(/C=C2\CC/C(=C\c3ccc(C)o3)C2=O)o1	0	-1	58*	9

Screening results from PubChem.
